In PubChem BioAssay (NCATS):
Inconclusive results are not listed. A call without a number means that no potency is given here. Unmarked numbers belong to inactive results. Activity calls are given as the source filed them. The call rests on the fitted dose curve; in most records, active means well fitted curve in the direction sought with a large enough effect; inconclusive means small, poorly fitted or top-dose-only effect, or another doubt; inactive means no such curve, though single readings can be large; an effect the other way counts as inactive or inconclusive.

Assays:
[1] = target: Cellular tumor antigen p53 (Homo sapiens) (UniProt P04637); assay: Primary qHTS for small molecule compounds that upregulate eGFP-tagged delta133p53alpha (in N-terminal) cells. (AID 2060322); conditions: NCI-H358 eGFP-delta133p53alpha fluorescence, 24 h; activation: hits give high values; further: nearly all actives have a fitted effect of over 75% in size; further: potency means the concentration at half of the fitted maximal effect; on activation: series mostly up to about 56 µM
Outline: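 NCI-H358 cells pre-induced 24 h with 10 ng/ml doxycycline to express N-terminal eGFP-delta133p53alpha, then dosed 24 h at 37C without doxycycline; fixed, Hoechst-stained, GFP intensity by laser scanning cytometry, normalized to DMSO (0%) and 57.5 uM 5-azacytidine (100%).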

[2] = target: Aldehyde dehydrogenase, mitochondrial (Homo sapiens) (UniProt P05091); assay: qHTS for Inhibitors of the Aldehyde Dehydrogenase Family (ALDH2) Primary screen (AID 2061308); further: nearly all actives have a fitted effect of over 55% in size
[3] = target: Retinaldehyde dehydrogenase 3 (Homo sapiens) (UniProt P47895); assay: qHTS for Inhibitors of the Aldehyde Dehydrogenase Family (ALDH1A3) Primary screen (AID 2061315)

Sequence of Cellular tumor antigen p53 (Homo sapiens) (P04637 whole entry, looked up): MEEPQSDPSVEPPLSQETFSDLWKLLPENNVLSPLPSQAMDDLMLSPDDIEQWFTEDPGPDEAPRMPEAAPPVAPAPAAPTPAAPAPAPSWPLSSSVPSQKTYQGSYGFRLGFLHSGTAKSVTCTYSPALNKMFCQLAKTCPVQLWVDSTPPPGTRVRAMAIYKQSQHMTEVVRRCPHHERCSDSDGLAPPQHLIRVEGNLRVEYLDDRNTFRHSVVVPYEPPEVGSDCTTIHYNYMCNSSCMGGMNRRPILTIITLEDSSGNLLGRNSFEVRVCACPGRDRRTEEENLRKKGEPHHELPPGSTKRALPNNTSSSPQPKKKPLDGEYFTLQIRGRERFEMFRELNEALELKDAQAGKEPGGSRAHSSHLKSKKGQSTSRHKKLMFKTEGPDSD

SMILES | activation [1] | Potency [2] | Potency [3] | activity change, negative = inhibition [2] | activity change, negative = inhibition [3] | Potency [1]
CC(C)=CCC(O)[C@](C)(O)C1[C@H](O)C[C@@]2(C)C3CC=C4C(C[C@H](O)[C@@H](O[C@@H]5O[C@H](CO)[C@@H](O)[C@H](O)[C@H]5O)C4(C)C)[C@]3(C)C(=O)C[C@]12C (stereo partly specified) | 10.7% | inactive | inactive | – | – | –
CC1(C)CCC2(C(=O)OC3OCC(O)C(O)C3O)CCC3(C)C(=CCC4C5(C)CC(O)C(OC6OC(COC7OCC(O)C(O)C7O)C(O)C(O)C6O)C(C)(C)C5CCC43C)C2C1 (stereo unspecified) | 4.46% | inactive | inactive | – | – | –
Cn1ncnc1[C@@H]1c2n[nH]c(=O)c3cc(F)cc(c23)N[C@H]1c1ccc(F)cc1 | -7.14% | inactive | inactive | – | – | –
CC1(C)CC[C@]2(C(=O)O)CC[C@]3(C)C(=CCC4[C@@]5(C)CCC(O[C@@H]6OC[C@H](O)[C@H](O)[C@H]6O[C@@H]6O[C@H](CO)[C@@H](O)[C@H](O)[C@H]6O)[C@@](C)(CO)C5CC[C@]43C)[C@@H]2C1 (stereo partly specified) | 14.3% | inactive | inactive | – | – | –
C/C1=C\[C@H]2OC(=O)[C@@H](C)[C@@H]2CC/C(C(=O)O)=C/CC1 | -5.34% | inactive | inactive | – | – | –
CC(=O)OCC1(O)CCC2C(COC3OC(CO)C(O)C(O)C3OC(=O)/C=C/c3ccc(O)cc3)=COC(OC(=O)CC(C)C)C21 (stereo unspecified) | 11.5% | inactive | inactive | – | – | –
CC1C(=O)CC2C3C(O)CC(C(=O)O)C12CC3(C)C (stereo unspecified) | 1.53% | inactive | inactive | – | – | –
C/C=C(\C)C(=O)OC[C@H]1O[C@@H](O[C@H]2[C@@H](O[C@H]3O[C@H](COC(=O)/C(C)=C/C)[C@@H](O)[C@H](O)[C@H]3O[C@@H]3O[C@H](CO)[C@@H](O)[C@H](OC(=O)/C(C)=C/C)[C@H]3O)O[C@H](COC(=O)/C(C)=C/C)[C@@H](O)[C@@H]2O)[C@H](O)[C@@H](O)[C@@H]1O | -25.2% | inactive | inactive | – | – | –
COC(=O)C1=CO[C@@H](O[C@@H]2O[C@H](CO)[C@@H](O)[C@H](O)[C@H]2O)[C@@H]2[C@@H](C)[C@@H](OC(=O)/C=C/c3ccccc3)[C@@H](O)[C@H]12 | -5.34% | inactive | inactive | – | – | –
Cc1ccccc1NC(=O)Nc1ccc(CC(=O)N(C)[C@@H](CC(C)C)C(=O)NCC[C@H](NC(=O)[C@@H]2CCCN2S(=O)(=O)c2cc(Cl)cc(Cl)c2)C(=O)O)cc1 | 1.67% | inactive | inactive | – | – | –
COc1ccc(NC(=O)C2C[C@H](C)CC[C@H]2C(C)C)cc1 (stereo partly specified) | 5.67% | inactive | inactive | – | – | –
CC(C)(C)[C@H](NC(=O)c1ccc(N)c(Cl)c1)C(=O)N1CCC[C@H]1C(=O)N[C@H](C#N)CC(=O)O | -7% | inactive | inactive | – | – | –
C=C(CCO[C@@H]1O[C@H](CO)[C@@H](O)[C@H](O)[C@H]1O)C(=O)O | -22.3% | inactive | inactive | – | – | –
CC(=O)/C=C/C1(O)C(C)=CC(=O)CC1(C)C (stereo unspecified) | 14.3% | inactive | inactive | – | – | –
CC1=C2CC(=O)C(C)CC/C=C(\C)CC2OC1=O (stereo unspecified) | 8.93% | inactive | inactive | – | – | –
CC1(C)OC(=O)C=C[C@@]2(C)C1CC(=O)[C@]1(C)C2CC[C@@]2(C)[C@H](c3ccoc3)OC(=O)[C@H]3O[C@]321 (stereo partly specified) | -19.1% | inactive | inactive | – | – | –
COc1ccc2nc(S(=O)(=O)Cc3ncc(C)c(OC)c3C)[nH]c2c1 | 6.33% | inactive | inactive | – | – | –
CC(=O)O[C@@H]1[C@H](O[C@@H]2O[C@H](CO)[C@@H](O)[C@H](O)[C@H]2O)[C@@H](O[C@@H]2O[C@@H](C)[C@H](O)[C@@H](O[C@@H]3O[C@H](CO)[C@@H](O)[C@H](O)[C@H]3O)[C@H]2O)[C@H](OC(=O)C23CCC4(C)C(=CCC5C6(C)CC(O)C(O[C@@H]7O[C@H](C(=O)O)[C@@H](O)[C@H](O)[C@H]7O)C(C)(C(=O)O)C6CCC54C)C2CC(C)(C)CC3O)O[C@@H]1C (stereo partly specified) | 22.9% | – | – | -6.27% [at 11.2 µM] | -5.68% [at 11.2 µM] | –
C=C1CC[C@@]2(OC1)O[C@H]1CC3[C@@H]4CC=C5C[C@H](O[C@H]6OC[C@@H](O)C(O)[C@@H]6O[C@@H]6O[C@@H](C)[C@H](O)[C@@H](O[C@@H]7O[C@H](CO)[C@@H](O)[C@H](O)[C@H]7O)[C@H]6O)C[C@@H](O)[C@]5(C)C4CC[C@]3(C)[C@H]1[C@@H]2C (stereo partly specified) | -6.25% | inactive | inactive | – | – | –
C/C=C(/C)C(=O)O[C@@H]1C[C@@H](OC(=O)CC(C)C)C2(C)C3C(=O)C=C(C)C2C3C1(C)C (stereo partly specified) | -29% | inactive | inactive | – | – | –
COC(=O)c1[nH]c(=O)c2ccccc2c1-c1ccc[nH]1 | -11.6% | inactive | inactive | – | – | –

SMILES | activation [1] | Potency [2] | Potency [3] | activity change, negative = inhibition [2] | activity change, negative = inhibition [3] | Potency [1]
CC(=O)OC[C@]1(O)[C@H]2[C@H](OC(=O)CC(C)C)OC=C(CO[C@@H]3O[C@H](CO)[C@@H](O)[C@H](O)[C@H]3O)[C@H]2C[C@@H]1O | -1.79% | inactive | inactive | – | – | –
CC(=O)O[C@H]1CC(C)(C)CC2[C@]13CO[C@@]21CCC2[C@@]4(C)CC[C@H](O[C@@H]5OC[C@H](O[C@@H]6O[C@H](CO)[C@@H](O)[C@H](O)[C@H]6O[C@@H]6OC[C@@H](O)[C@H](O)[C@H]6O)[C@H](O)[C@H]5O[C@@H]5O[C@H](CO)[C@@H](O)[C@H](O)[C@H]5O)[C@@](C)(CO)C4CC[C@@]2(C)[C@]1(C)C[C@H]3O (stereo partly specified) | -17.9% | inactive | inactive | – | – | –
CC1=CC(=O)C2C(C)(C)CCC[C@]2(C)[C@H]1CO (stereo partly specified) | -3.82% | inactive | inactive | – | – | –
CC(=O)Nc1ccn(C2COC(COC(=O)c3ccccc3)O2)c(=O)n1 (stereo unspecified) | 16.4% | inactive | inactive | – | – | –
Cn1ccnc1CCOC(c1cc2nccc(C(=O)O)c2[nH]1)c1ccccc1Cl (stereo unspecified) | -5% | inactive | inactive | – | – | –
C=C(C(=O)OC)[C@]12O[C@@](C)(CC[C@@]3(O)/C(=C\C)C(=O)O[C@]3(C)C[C@@H]1OC(=O)C(CO)CN1CCCC1C(=O)O)CC2=O (stereo partly specified) | -18.8% | inactive | inactive | – | – | –
COC1=CC(=O)O[C@@H](/C=C/c2ccccc2)[C@@H]1O | 9.82% | inactive | inactive | – | – | –
CC[C@H]1OC(=O)[C@H](C)[C@@H](OC2C[C@@](C)(OC)[C@@H](O)[C@H](C)O2)[C@H](C)[C@@H](OC2O[C@H](C)C[C@H](NC)[C@H]2O)[C@](C)(O)C[C@@H](C)CN(C)[C@H](C)[C@@H](O)[C@]1(C)O (stereo partly specified) | 4.33% | inactive | inactive | – | – | –
COc1ccc(/C=C\C(=O)O)c(O[C@@H]2O[C@H](CO)[C@@H](O)[C@H](O)[C@H]2O)c1 | -7.63% | inactive | inactive | – | – | –
CC1(C)O[C@]23C[C@H]1C[C@H](OC(=O)c1ccoc1)[C@]2(C)[C@@H](OC(=O)c1ccoc1)CCC3(C)O (stereo partly specified) | -5.34% | inactive | inactive | – | – | –
C/C(=C\C1CCC(C)C2CCC3(C)OC123)C(=O)O (stereo unspecified) | 8.04% | inactive | inactive | – | – | –
C=C1[C@@H]2CC[C@@]3(C)[C@H](c4ccoc4)OC(=O)C[C@]13O[C@H]1CC(=O)C(C)(C)[C@H](C(O)C(=O)OC)[C@]12C (stereo partly specified) | 8.04% | inactive | inactive | – | – | –
CNc1cccc(CCOc2ccc3c(c2)CN(CC(F)(F)F)C(=O)[C@H](CC(=O)O)C3)n1 | 2.86% | inactive | inactive | – | – | –
COC(=O)C1=CO[C@@H](O[C@@H]2O[C@H](CO[C@@H]3O[C@H](CO)[C@@H](O)[C@H](O)[C@H]3O)[C@@H](O)[C@H](O)[C@H]2O)[C@@H]2C(CO)=CC[C@H]12 | 8.4% | inactive | inactive | – | – | –
O=C(O)CCc1cc2ccoc2cc1O[C@@H]1O[C@H](CO[C@@H]2OC[C@](O)(CO)[C@H]2O)[C@@H](O)[C@H](O)[C@H]1O | -11.5% | inactive | inactive | – | – | –
CCOC(=O)N1c2ccc(C(F)(F)F)cc2C(N(Cc2cc(C(F)(F)F)cc(C(F)(F)F)c2)C(=O)OC)CC1CC (stereo unspecified) | -4.3% | inactive | inactive | – | – | –
C=CC(C)(O)CC/C=C(\C)C(=O)O[C@@H]1[C@@H](O)[C@H](OC(C)(C=C)CC/C=C(\C)C(=O)O)O[C@H](CO)[C@H]1OC(=O)/C(C)=C/CCC(C)(O)C=C (stereo partly specified) | 9.92% | inactive | inactive | – | – | –
CC(C)(C)c1ccc(NC(=O)N2CCN(c3ncccc3Cl)CC2)cc1 | -11.5% | inactive | inactive | – | – | –
COc1cc(COC2OC(CO)C(O)C(O)C2O)cc(OC)c1O (stereo unspecified) | -6.87% | inactive | inactive | – | – | –
CC12CC(c3ccoc3)OC(=O)C1CCC1(C)C2CCC(O)C1(C)O (stereo unspecified) | 23.7% | inactive | inactive | – | – | –
C=C1CC(=O)C2OC2(C)CC2OC(=O)C(=C)C2C(O)C1OC(=O)/C(C)=C\C (stereo unspecified) | – | inactive | inactive | – | – | 16.6 µM (active)
